The list is not random: actives were taken first. Their share in the collection is about 4.7%.
KLK7 zymogen act – proKLK7 (human) activation, primary screen; P49862; purified proKLK7, EDANS-DABCYL substrate fluorescence; 100% is mature enzyme control, 0% vehicle; activation, % at 7 µM; 370,000 tested, 0.9% active; AID 652039;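 active means activation above the mean of all tested compounds plus 3 SD, computed per campaign excluding outliers beyond control limits, cut at about 13% in these data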
ADAM10 inh – inhibitors of human ADAM10; AID 720582; O14672; inhibition, % at 7 µM; recombinant ADAM10, EDANS/DABCYL FRET peptide cleavage, 3 h; 370,000 tested, 0.62% active;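 active means inhibition above a per-campaign cutoff equal to the mean of compounds falling between control-based bounds plus 3 SD, cut at about 20% in these data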
Target sequence (O14672 214-748 limits assumed): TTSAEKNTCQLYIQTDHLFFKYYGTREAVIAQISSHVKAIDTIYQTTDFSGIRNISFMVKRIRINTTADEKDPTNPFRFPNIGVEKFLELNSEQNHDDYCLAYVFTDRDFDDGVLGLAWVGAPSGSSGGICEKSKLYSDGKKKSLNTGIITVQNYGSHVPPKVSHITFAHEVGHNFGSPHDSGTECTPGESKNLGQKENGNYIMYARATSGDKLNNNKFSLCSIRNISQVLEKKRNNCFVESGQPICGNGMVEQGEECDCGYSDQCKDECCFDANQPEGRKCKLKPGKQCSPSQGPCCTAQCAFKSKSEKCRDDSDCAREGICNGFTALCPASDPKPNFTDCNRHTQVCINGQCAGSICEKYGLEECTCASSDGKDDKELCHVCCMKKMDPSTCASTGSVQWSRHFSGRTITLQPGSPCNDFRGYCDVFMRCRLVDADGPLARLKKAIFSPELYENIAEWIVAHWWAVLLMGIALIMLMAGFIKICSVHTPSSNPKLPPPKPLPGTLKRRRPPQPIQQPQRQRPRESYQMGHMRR
ADAM17 inh – inhibits human ADAM17 | recombinant ADAM17, EDANS/DABCYL FRET peptide cleavage | inhibition, % at 6.95 µM | 370,000 tested, 0.83% active;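 active means inhibition above the mean of compounds lying between control limits plus 3 SD, set per campaign, cut at about 8.5% in these data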
MPTP inh – blocks calcium-induced mitochondrial swelling; AID 602449; isolated mouse mitochondria, Ca2+ swelling absorbance, 30 min; 360,000 tested, 1.4% active; inhibition, % at 10 µM;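 active means inhibition of 50% or more, scaled per plate between neutral and stimulator controls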
rCAG binder – r(CAG) repeat RNA binding; TO-PRO-1 dye displacement fluorescence; inhibition, % at 3 µM; 370,000 tested, 1.3% active; AID 651821;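 active means inhibition above the plate cutoff, the mean of all test compounds on that plate plus 3 SD, cut at about 35% in these data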;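 further: higher means more dye released from RNA so lower well fluorescence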
DSG3 Ab inh – blocks pemphigus antibody binding to human desmoglein-3 | 310,000 tested, 0.48% active | P32926 | AID 588358 | binding (percent of control), % at 10 µM | DSG3-coupled beads, scFv-anti-DSG3-GFP binding, flow cytometry; hits give low values;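 active means binding more than 3 SD below its plate's average and above zero; inconclusive means below that plate limit but binding exactly zero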;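 further: hits lower antibody fragment binding to DSG3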
proKLK7 act conf – proKLK7 activation, confirmation; shares compounds with KLK7 zymogen act; purified proKLK7, EDANS-DABCYL substrate fluorescence; scaled: vehicle 0, mature enzyme 100; activation, % at 7 µM; 3,200 tested, 68% active; AID 686949;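 active means activation, as change over the incubation, above the mean of all tested compounds plus 3 SD, cut at about 13% in these data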
EDANS interfere – optically interferes with EDANS-DABCYL signal, flagging KLK7 hits. shares compounds with KLK7 zymogen act. EDANS-DABCYL substrate fluorescence interference, no enzyme, 4 h; solvent 0%, active enzyme control 100%. activation, % at 7 µM. 3,200 tested, 80% active. AID 686952;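 active means activation above the all-compound mean plus 3 SD, ignoring values outside control-based bounds, cut at about 4.8% in these data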;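 further: value is the 4 h activation minus the activation read at time zero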
Large screens that a line does not name were inactive (follow-up assays come after a bar, where shown).

COCCNc1oc(/C=C/c2ccccc2)nc1C#N	KLK7 zymogen act 106 | proKLK7 act conf 71 | EDANS interfere 76
Cc1ccc2c(c1)S/C(=C\c1cccc[n+]1C)N2CCO	none
O=C(NCCc1cn2cccnc2n1)C1CCC(=O)N(Cc2ccccc2F)C1 (centres undefined)	KLK7 zymogen act 35 | proKLK7 act conf 27 | EDANS interfere 24
CC(C(=O)OCC(=O)Nc1ccc(S(N)(=O)=O)cc1)N1C(=O)c2ccccc2C1=O (centres undefined)	none
COc1ccc(-c2nc(-c3ccccc3)nc(N3CCN(C)CC3)c2C#N)cc1	none (no result: DSG3 Ab inh)
Nn1c(SCC(=O)Nc2ccccc2Oc2ccccc2)nnc1C1CC1	none
COc1ccc(/C=N/NC(=O)c2nnn(-c3nonc3N)c2-c2cccs2)c(OC)c1	KLK7 zymogen act 68 | proKLK7 act conf inactive | EDANS interfere inactive
CN1c2ccc(Cl)cc2C(=O)NC1C1CC=CCC1 (centres undefined)	KLK7 zymogen act 14 (no result: DSG3 Ab inh) | proKLK7 act conf inactive | EDANS interfere inactive
Cc1[nH]nc2c1C(c1cccc(C(F)(F)F)c1)NC2=O (centres undefined)	none (no result: MPTP inh, DSG3 Ab inh)
CC(=O)c1ccc(S(=O)(=O)NCC2CCN(C(=O)C(=O)c3cc4ccccc4o3)CC2)cc1	none (no result: MPTP inh, DSG3 Ab inh)
CC(=O)Nc1ccc(NC(=O)c2cc([N+](=O)[O-])cc([N+](=O)[O-])c2)cc1	none
C[C@H](O)[C@@H]1C(=O)N2CCc3c([nH]c4ccccc34)[C@@H]2C[C@@H]1N(C)C(=O)c1ccco1	KLK7 zymogen act 50.6 (no result: DSG3 Ab inh) | proKLK7 act conf 55.4 | EDANS interfere 59.9
O=C(CN1C(=O)NC2(CCCCC2)C1=O)Oc1ccc2ccc(=O)oc2c1	KLK7 zymogen act 127 (no result: DSG3 Ab inh) | proKLK7 act conf 62 | EDANS interfere 65
C[C@@H]1Cc2cc(O)c(O)c(O)c2C(=O)O1	none (no result: MPTP inh, DSG3 Ab inh)
CC(=O)N1CCN(c2cc(C)nc3nc(C)nn23)CC1	none (no result: MPTP inh, DSG3 Ab inh)
COc1cc2c(cc1OC)C(C)=NCC2	KLK7 zymogen act 115 | proKLK7 act conf 62 | EDANS interfere 77
Nc1ccc2nc3n(c(=O)c2c1)CCC3	KLK7 zymogen act 16.7 | proKLK7 act conf inactive | EDANS interfere 11.7
Cc1cc(=O)oc2c(CN3CCCC3)c(O)ccc12	KLK7 zymogen act 45 | proKLK7 act conf 76 | EDANS interfere 75
COc1cc2cncc(Cc3ccccc3)c2cc1O	KLK7 zymogen act 21.9 | proKLK7 act conf 16.9 | EDANS interfere 20.5
CC1CN(C(=O)c2cc3c(=O)n4ccccc4nc3n2C)CC(C)O1 (centres undefined)	KLK7 zymogen act 79.1 | proKLK7 act conf 75.2 | EDANS interfere 70.7
CNc1oc(/C=C/c2ccccc2)nc1C#N	KLK7 zymogen act 80 (no result: DSG3 Ab inh) | proKLK7 act conf 64 | EDANS interfere 68
COC(=O)c1cc2c(c3c4cc(C)ccc4n(S(=O)(=O)c4ccccc4)c13)C(=O)N(Cc1ccc(C(F)(F)F)cc1)C2	none (no result: MPTP inh, DSG3 Ab inh)
CC(C)Sc1nc2c(c(=O)[nH]1)C(c1cccs1)C1=C(CC(C)(C)CC1=O)N2 (centres undefined)	none
CCNc1nc(SC(C)C(=O)Nc2ccccc2)nc(N(C)C)n1 (centres undefined)	none
CCc1nc(SCC(=O)N2CCc3cc(OC)c(OC)cc3C2)c(C#N)cc1C	KLK7 zymogen act 13 | proKLK7 act conf inactive | EDANS interfere inactive
COC(=O)c1cn(C)c2ccc(S(=O)(=O)N(C)C3CCCCC3)cc2c1=O	none
Cc1c(C)c2cc(Cl)c(O)c(CN3CCN(C)CC3)c2oc1=O	KLK7 zymogen act 76.2 (no result: DSG3 Ab inh) | proKLK7 act conf 63.9 | EDANS interfere 69.3
CN(C)CCCNC(=O)C[C@H]1C[C@H](C(=O)N2CCCCC2)[C@@]2(C)c3[nH]c4cc(-c5ccco5)ccc4c3CCN2C1=O	KLK7 zymogen act 97.1 | proKLK7 act conf 86.3 | EDANS interfere 108.5
CC(=O)c1c(C)[nH]c(C(=O)OCC(=O)NCCC2=CCCCC2)c1C	none
Cc1cccc(-c2cccc3c4c([nH]c23)[C@@H]2C[C@H](N(C)C(=O)Nc3ccccc3C)[C@H]([C@H](C)O)CN2CC4)c1	none (no result: MPTP inh, DSG3 Ab inh)
C/C(=N\NC(=O)c1c[nH]c2ccccc12)c1ccccn1	none (no result: DSG3 Ab inh)
CCC1CCCCN1C(=O)n1ncc(C(O)(c2ccccc2)c2ccccc2)n1 (centres undefined)	none (no result: KLK7 zymogen act, MPTP inh, rCAG binder, DSG3 Ab inh)
O=Nc1ccccn1	none (no result: MPTP inh, DSG3 Ab inh)
CCN1CCN(Cc2c(O)ccc3c(C)cc(=O)oc23)CC1	KLK7 zymogen act 44 | proKLK7 act conf 71 | EDANS interfere 73
CCN(CC)C(=O)C1=C(C)N(Cc2ccccc2)C(=O)C(CC(=O)NCc2cccc3ccccc23)C1 (centres undefined)	none (no result: DSG3 Ab inh)
CCCCN(C)CCNC(=O)c1cc2c(-c3cccc(OC)c3)nn(C)c2s1	KLK7 zymogen act 13 | proKLK7 act conf inactive | EDANS interfere 15
Cc1ccc(S(=O)(=O)N2[C@@H](c3ccc(Br)cc3)C(C(=O)O)=CC[C@H]2c2ccc(C(C)C)cc2)cc1	none
COc1ccc(Cn2c(C)c(CC(=O)Nc3ccc(Oc4cccnc4)c(C)c3)c3ccccc32)cc1	none (no result: MPTP inh, DSG3 Ab inh)
O=C(Nc1ccc2nc(-c3ccccn3)c(-c3ccccn3)nc2c1)N1CCOCC1	KLK7 zymogen act 36 | proKLK7 act conf 70 | EDANS interfere 66
Oc1ccc2ccccc2c1-c1sc(Nc2ccccc2)n[n+]1-c1ccc(F)cc1	none
O=C1CCN2C=Nc3cccc4ccc1c2c34	KLK7 zymogen act 55.5 | proKLK7 act conf 68.4 | EDANS interfere 65.7
CC(=O)COc1ccc2cc(-c3ccccc3)c(=O)oc2c1	KLK7 zymogen act 23 | proKLK7 act conf 57 | EDANS interfere 73
O=S(=O)(Nc1cccc(-c2cn3cccnc3n2)c1)c1ccc(F)cc1	KLK7 zymogen act 58 | proKLK7 act conf 14 | EDANS interfere 14
COc1cccc(C(=O)N(CCN2CCOCC2)Cc2ccc(OC)c(OC)c2)c1	none (no result: MPTP inh, DSG3 Ab inh)
COc1ccc(S[C@]2(C(=O)N3CCN(C(C)=O)CC3)CC(=O)N(S(=O)(=O)c3ccc(F)cc3)[C@@H]2c2ccc(OC)cc2)cc1	none (no result: MPTP inh, DSG3 Ab inh)
COc1ccc(-c2cc(C(=O)NCCN3CCOCC3)c3ccccc3n2)cc1	KLK7 zymogen act 15 (no result: DSG3 Ab inh) | proKLK7 act conf inactive | EDANS interfere inactive
CCCCS(=O)(=O)N1CCCc2nc(-c3ccc(Br)cc3)ccc21	none (no result: MPTP inh, DSG3 Ab inh)
O=c1oc2c(CN3CCOCC3)c(O)ccc2c2c1CCC2	KLK7 zymogen act 70 | proKLK7 act conf 68 | EDANS interfere 72
O=C(O)c1cc(-c2ccc(Cl)s2)nc2ccccc12	KLK7 zymogen act 47 | proKLK7 act conf 36 | EDANS interfere 41
Cc1c(C)c2cc(Cl)c(O)c(CN3CCCC(C)C3)c2oc1=O (centres undefined)	KLK7 zymogen act 41.6 | proKLK7 act conf 68.7 | EDANS interfere 73.2
